# Reference: the supplement of paper PMC11001985
# Compound: C#CCNC(=O)CCSSCCC(=O)NCCc1ccc(C=O)c(C=O)c1
# Assay: lysine labeling ratio R10:1 (500 µM / 50 µM probe), SILAC-ABPP in living cells; higher = lower intrinsic lysine reactivity toward the probe, active = 2 or less
# Settings: HeLa; probe concentrations 500 vs 50 µM
# Summary of the method: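 The two probe levels, 50 µM and 500 µM, of an alkyne-tagged, disulfide-linked lysine probe were applied to living light and heavy SILAC HeLa cells in PBS at room temperature, and the labels were run in both forward and reverse orientation. Mixed lysates underwent biotin-azide click chemistry, trypsin digestion, neutravidin capture, DTT release and alkylation before LC-MS/MS on a TIMS-TOF Pro. R is the filtered median high-probe/low-probe MS1 peptide ratio for each lysine, summarised as the median over forward and reverse replicates. Nothing above 20 is reported; such values are set to 20.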
# Chain of UniProt Q99985 (Q99985 whole entry): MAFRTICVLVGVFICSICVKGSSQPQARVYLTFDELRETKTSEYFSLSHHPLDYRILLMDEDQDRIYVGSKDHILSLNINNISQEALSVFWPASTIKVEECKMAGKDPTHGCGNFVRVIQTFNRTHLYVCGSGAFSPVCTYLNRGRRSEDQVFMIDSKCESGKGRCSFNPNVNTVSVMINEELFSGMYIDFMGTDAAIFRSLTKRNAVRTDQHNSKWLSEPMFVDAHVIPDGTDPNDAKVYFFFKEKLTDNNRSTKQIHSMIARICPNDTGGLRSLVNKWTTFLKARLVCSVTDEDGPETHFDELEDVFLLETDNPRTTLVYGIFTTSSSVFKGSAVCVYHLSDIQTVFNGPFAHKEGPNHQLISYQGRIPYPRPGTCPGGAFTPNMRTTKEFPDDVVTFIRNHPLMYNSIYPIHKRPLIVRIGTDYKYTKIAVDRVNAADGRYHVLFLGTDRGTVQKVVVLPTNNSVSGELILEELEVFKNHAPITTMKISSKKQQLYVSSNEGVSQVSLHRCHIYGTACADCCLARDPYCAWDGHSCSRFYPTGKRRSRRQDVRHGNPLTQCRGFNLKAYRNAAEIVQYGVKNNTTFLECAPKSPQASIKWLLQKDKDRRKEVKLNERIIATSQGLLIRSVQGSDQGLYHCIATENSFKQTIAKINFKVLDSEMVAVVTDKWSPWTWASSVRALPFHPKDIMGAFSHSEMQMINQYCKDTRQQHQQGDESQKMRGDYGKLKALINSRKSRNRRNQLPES
# Chain of UniProt O15230 (O15230 whole entry): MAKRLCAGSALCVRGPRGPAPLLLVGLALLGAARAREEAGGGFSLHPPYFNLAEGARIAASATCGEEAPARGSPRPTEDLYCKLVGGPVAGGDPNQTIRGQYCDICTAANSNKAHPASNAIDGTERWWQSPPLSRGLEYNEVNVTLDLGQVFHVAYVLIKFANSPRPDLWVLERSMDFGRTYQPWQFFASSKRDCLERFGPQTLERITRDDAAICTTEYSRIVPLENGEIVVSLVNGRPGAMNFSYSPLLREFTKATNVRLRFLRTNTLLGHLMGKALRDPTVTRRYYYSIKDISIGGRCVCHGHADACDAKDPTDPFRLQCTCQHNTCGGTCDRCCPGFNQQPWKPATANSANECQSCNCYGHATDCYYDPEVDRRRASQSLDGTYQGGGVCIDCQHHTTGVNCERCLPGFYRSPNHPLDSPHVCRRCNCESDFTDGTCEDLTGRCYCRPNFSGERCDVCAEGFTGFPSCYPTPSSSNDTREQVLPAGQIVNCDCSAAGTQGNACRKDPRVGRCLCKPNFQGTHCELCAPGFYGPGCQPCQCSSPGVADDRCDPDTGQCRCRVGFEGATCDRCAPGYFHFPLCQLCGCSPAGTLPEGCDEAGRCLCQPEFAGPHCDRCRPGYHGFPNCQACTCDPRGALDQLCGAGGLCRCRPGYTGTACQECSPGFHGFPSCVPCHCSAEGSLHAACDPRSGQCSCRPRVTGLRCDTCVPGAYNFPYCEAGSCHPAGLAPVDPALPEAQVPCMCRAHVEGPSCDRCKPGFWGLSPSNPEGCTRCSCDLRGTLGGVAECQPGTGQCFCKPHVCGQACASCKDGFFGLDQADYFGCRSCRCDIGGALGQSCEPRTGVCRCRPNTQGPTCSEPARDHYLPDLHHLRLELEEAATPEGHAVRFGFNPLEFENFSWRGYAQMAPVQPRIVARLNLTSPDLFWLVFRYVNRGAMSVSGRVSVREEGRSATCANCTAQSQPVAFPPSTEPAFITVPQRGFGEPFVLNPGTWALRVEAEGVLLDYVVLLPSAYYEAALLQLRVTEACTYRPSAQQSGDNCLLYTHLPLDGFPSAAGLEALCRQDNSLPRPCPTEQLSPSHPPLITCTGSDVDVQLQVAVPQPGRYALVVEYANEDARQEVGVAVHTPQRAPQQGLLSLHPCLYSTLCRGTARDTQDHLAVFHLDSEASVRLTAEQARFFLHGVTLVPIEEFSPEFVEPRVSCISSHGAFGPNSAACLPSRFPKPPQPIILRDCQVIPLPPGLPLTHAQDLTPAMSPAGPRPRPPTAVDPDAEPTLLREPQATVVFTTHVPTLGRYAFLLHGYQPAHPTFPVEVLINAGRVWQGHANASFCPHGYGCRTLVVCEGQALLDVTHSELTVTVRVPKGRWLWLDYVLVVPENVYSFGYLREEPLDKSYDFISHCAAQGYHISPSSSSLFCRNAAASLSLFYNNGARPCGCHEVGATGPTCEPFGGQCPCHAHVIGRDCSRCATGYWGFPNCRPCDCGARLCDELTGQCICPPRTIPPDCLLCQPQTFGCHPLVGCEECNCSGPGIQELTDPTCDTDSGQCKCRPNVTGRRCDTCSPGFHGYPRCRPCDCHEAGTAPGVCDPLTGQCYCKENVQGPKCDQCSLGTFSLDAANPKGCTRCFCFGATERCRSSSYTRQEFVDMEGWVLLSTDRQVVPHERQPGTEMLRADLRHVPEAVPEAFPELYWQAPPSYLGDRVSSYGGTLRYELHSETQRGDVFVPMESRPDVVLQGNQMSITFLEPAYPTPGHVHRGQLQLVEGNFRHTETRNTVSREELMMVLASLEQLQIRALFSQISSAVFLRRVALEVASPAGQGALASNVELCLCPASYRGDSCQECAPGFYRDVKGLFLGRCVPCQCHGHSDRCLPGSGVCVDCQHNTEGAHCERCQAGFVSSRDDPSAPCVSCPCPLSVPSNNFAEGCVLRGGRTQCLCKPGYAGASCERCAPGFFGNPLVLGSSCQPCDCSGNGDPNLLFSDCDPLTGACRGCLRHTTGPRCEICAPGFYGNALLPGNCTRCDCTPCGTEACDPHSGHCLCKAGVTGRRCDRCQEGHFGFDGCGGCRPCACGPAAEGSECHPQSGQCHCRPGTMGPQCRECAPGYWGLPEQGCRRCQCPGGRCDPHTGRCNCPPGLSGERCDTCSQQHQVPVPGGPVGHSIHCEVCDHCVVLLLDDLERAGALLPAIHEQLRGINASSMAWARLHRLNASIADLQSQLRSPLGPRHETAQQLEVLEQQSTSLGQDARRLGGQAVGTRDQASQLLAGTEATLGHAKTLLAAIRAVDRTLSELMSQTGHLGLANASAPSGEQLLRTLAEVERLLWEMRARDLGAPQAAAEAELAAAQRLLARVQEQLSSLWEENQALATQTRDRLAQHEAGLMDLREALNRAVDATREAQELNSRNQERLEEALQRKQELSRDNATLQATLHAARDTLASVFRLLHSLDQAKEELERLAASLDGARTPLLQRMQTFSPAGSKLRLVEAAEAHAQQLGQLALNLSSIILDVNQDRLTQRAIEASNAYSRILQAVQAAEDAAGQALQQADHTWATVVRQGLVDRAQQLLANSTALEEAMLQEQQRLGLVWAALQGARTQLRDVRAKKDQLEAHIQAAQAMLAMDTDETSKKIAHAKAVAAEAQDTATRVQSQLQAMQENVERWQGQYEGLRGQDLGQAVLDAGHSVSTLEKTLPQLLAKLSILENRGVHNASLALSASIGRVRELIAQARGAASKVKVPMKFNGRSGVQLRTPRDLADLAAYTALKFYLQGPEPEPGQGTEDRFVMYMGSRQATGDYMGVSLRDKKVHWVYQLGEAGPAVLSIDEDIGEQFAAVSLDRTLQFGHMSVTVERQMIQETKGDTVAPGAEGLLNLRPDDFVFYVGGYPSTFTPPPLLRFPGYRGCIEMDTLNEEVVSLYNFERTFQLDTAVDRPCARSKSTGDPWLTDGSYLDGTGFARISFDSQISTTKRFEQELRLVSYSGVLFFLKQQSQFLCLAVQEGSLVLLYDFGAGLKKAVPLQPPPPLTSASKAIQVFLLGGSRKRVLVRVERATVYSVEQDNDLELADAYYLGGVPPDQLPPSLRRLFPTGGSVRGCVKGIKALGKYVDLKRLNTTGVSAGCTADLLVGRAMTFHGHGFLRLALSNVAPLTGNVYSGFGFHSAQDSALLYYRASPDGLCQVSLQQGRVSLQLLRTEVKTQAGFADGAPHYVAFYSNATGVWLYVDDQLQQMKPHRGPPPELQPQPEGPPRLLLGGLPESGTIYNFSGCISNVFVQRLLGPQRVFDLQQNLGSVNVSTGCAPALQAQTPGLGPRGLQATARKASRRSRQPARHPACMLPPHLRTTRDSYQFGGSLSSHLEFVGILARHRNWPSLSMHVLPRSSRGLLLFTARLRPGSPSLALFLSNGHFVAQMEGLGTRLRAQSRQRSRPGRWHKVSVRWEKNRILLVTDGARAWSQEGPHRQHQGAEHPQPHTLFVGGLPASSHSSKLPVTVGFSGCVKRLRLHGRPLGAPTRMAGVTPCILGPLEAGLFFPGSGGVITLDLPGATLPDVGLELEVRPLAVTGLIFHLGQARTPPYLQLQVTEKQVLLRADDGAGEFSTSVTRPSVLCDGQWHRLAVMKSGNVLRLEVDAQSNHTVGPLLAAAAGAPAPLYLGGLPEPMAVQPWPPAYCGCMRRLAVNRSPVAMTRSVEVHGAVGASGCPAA
# Chain of UniProt P30101 (P30101 whole entry): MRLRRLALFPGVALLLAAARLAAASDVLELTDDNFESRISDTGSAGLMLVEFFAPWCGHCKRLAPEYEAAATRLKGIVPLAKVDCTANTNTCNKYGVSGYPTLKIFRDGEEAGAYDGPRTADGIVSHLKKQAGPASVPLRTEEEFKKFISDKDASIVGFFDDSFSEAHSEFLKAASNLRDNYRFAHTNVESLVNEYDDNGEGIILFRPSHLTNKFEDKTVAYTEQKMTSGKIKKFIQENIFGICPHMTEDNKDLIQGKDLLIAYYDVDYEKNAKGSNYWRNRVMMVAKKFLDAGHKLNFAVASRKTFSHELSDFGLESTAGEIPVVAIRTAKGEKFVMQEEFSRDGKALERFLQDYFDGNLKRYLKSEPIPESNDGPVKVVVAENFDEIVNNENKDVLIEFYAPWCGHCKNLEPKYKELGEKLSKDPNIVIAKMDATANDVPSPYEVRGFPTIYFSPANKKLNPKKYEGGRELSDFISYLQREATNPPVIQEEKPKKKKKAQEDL
# Chain of UniProt P10599 (P10599 whole entry): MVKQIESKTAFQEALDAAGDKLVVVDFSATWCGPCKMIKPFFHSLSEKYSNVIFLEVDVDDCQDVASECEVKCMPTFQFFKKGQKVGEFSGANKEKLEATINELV
row,Target,lysine labeling ratio R10:1
1,PDIA3 (lysine site: K104) (UniProt P30101),1.07 (active)
2,TUFM (lysine site: K91) (UniProt P49411),2.38 (inactive)
3,SERBP1 (lysine site: K72) (UniProt Q8NC51),1.17 (active)
4,PLOD2 (lysine site: K89) (UniProt O00469),1.37 (active)
5,RPS3 (lysine site: K75) (UniProt P23396),2.68 (inactive)
6,UniProt Q14696 (lysine site: K222),3.35 (inactive)
7,RPL4 (lysine site: K182) (UniProt P36578),1.85 (active)
8,HM13 (lysine site: K61) (UniProt Q8TCT9),1.69 (active)
9,GPI (lysine site: K34) (UniProt P06744),2.53 (inactive)
10,FZD5 (lysine site: K113) (UniProt Q13467),1.57 (active)
11,DDX5 (lysine site: K523) (UniProt P17844),4.4 (inactive)
12,SPTBN1 (lysine site: K1878) (UniProt Q01082),4.5 (inactive)
13,VIM (lysine site: K120) (UniProt P08670),10 (inactive)
14,EGFR (lysine site: K489) (UniProt P00533),1.31 (active)
15,AK2 (lysine site: K147) (UniProt P54819),6.91 (inactive)
16,CCT8 (lysine site: K20) (UniProt P50990),2.11 (inactive)
17,SUB1 (lysine site: K97) (UniProt P53999),6.03 (inactive)
18,COPA (lysine site: K607) (UniProt P53621),1.94 (active)
19,PTPRM (lysine site: K231) (UniProt P28827),1.53 (active)
20,PDCD6IP (lysine site: K486) (UniProt Q8WUM4),0.775 (active)

row,Target,lysine labeling ratio R10:1
1,LDLR (lysine site: K518) (UniProt P01130),1.72 (active)
2,FN1 (lysine site: K248) (UniProt P02751),2.7 (inactive)
3,UniProt P26639 (lysine site: K694),1.36 (active)
4,MSN (lysine site: K151) (UniProt P26038),2.26 (inactive)
5,KIRREL (lysine site: K410) (UniProt Q96J84),2.51 (inactive)
6,LAMA5 (lysine site: K1854) (UniProt O15230),3.02 (inactive)
7,TLN1 (lysine site: K1171) (UniProt Q9Y490),1.76 (active)
8,TXN (lysine site: K96) (UniProt P10599),2.11 (inactive)
9,RPL4 (lysine site: K120) (UniProt P36578),3.18 (inactive)
10,NUCB2 (lysine site: K84) (UniProt P80303),1.63 (active)
11,VAT1 (lysine site: K391) (UniProt Q99536),2.03 (inactive)
12,CCT5 (lysine site: K214) (UniProt P48643),1.21 (active)
13,SERPINH1 (lysine site: K217) (UniProt P50454),1.17 (active)
14,ALDOA (lysine site: K14) (UniProt P04075),5.1 (inactive)
15,ADAM9 (lysine site: K368) (UniProt Q13443),3.66 (inactive)
16,VASN (lysine site: K133) (UniProt Q6EMK4),4.74 (inactive)
17,FLNB (lysine site: K681) (UniProt O75369),2.09 (inactive)
18,PSMA4 (lysine site: K210) (UniProt P25789),1.69 (active)
19,SEMA3C (lysine site: K106) (UniProt Q99985),0.653 (active)
20,UniProt P05787 (lysine site: K198),7.97 (inactive)
